Measurements reported in PubChem BioAssay (EPA / NIEHS).
Records with an inconclusive call do not appear. Calls of active or inactive are those of the source. The calls were made as follows: active = hit-call score of the fitted dose curve at least 0.9, where 1 is the maximum; inconclusive = response in the unintended direction; inactive = score below 0.9.

Columns and labels:
[1] = TOX21_p53_BLA_p2_viability: Viability Assessment in the Tox21 HCT-116 p53 Agonism Beta-lactamase Assay, Phase 2 (AID 2283591);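 also: actives lower the ATP signal meaning cytotoxicity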
How it was run: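 HCT-116 p53-bla cells (4000/well) rested 5 h at 37C, then received compounds in DMSO (217-fold dilution) for 16 h at 37C, 5% CO2. After the CCF4 read, CellTiter-Glo was added; ATP luminescence was read after 30 min at room temperature.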

[2] = target: Cellular tumor antigen p53 (Homo sapiens) (UniProt P04637); assay: TOX21_p53_BLA_p2_ratio: Tox21 HCT-116 p53 Agonism Beta-lactamase Assay, Ratio, Phase 2 (AID 2283592)
Cellular tumor antigen p53 (Homo sapiens), sequence (P04637 whole entry, looked up): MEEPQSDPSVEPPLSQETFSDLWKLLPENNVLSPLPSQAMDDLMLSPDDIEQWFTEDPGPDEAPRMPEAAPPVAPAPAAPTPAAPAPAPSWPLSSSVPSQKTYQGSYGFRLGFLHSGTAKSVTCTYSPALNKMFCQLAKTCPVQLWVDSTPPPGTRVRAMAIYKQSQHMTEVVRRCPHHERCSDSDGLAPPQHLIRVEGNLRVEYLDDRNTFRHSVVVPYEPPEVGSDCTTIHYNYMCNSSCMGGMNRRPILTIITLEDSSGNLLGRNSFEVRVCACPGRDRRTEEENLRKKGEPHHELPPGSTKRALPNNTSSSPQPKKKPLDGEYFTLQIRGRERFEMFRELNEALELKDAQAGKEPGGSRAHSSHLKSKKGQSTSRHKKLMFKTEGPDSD
How it was run: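 First, HCT116 reporter cells settle for 5 h at 37C. Next, DMSO compound solutions are pinned in (217-fold dilution) and left 16 h. Finally, CCF4-AM substrate is loaded 2 h at room temperature and the 460/530 nm ratio read.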

[3] = target: Cellular tumor antigen p53 (Homo sapiens) (UniProt P04637); assay: TOX21_p53_BLA_p5_ratio: Tox21 HCT-116 p53 Agonism Beta-lactamase Assay, Ratio, Phase 5 (AID 2283599)
How it was run: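 HCT-116 cells carrying a p53-inducible beta-lactamase reporter were seeded at 4000 cells/well and dosed after 5 h with compound in DMSO (217-fold dilution). After 16 h at 37C, CCF4-AM substrate was added for 2 h, and the 460/530 nm emission ratio was scored as gain-of-signal versus DMSO.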

[4] = TOX21_p53_BLA_p5_viability: Viability Assessment in the Tox21 HCT-116 p53 Agonism Beta-lactamase Assay, Phase 5 (AID 2283600)
How it was run: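 Decreased CellTiter-Glo luminescence denotes lost viability. Exposure: 16 h at 37C, 5% CO2, with compounds from DMSO stocks diluted 217-fold in wells of 4000 cells.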

[5] = TOX21_p53_BLA_p4_viability: Viability Assessment in the Tox21 HCT-116 p53 Agonism Beta-lactamase Assay, Phase 4 (AID 2283597);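 also: hits lower the luminescence signal meaning cytotoxicity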
How it was run: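 4000 HCT116 cells per well; 5 h attachment; compounds from DMSO, 217-fold dilution; 16 h at 37C. Then CCF4-AM, 2 h RT, followed by CellTiter-Glo, 30 min RT, luminescence. Decrease = cytotoxicity.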

[6] = target: Cellular tumor antigen p53 (Homo sapiens) (UniProt P04637); assay: TOX21_p53_BLA_p4_ratio: Tox21 HCT-116 p53 Agonism Beta-lactamase Assay, Ratio, Phase 4 (AID 2283601)
How it was run: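 HCT116 cells carrying an inducible beta-lactamase reporter were plated at 4000 cells/well, rested 5 h, then exposed to compounds in DMSO (217-fold dilution) for 16 h at 37C. CCF4-AM substrate was loaded 2 h at room temperature; 460/530 nm emission ratio scored gain-of-signal versus DMSO.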

[7] = target: Cellular tumor antigen p53 (Homo sapiens) (UniProt P04637); assay: TOX21_p53_BLA_p3_ratio: Tox21 HCT-116 p53 Agonism Beta-lactamase Assay, Ratio, Phase 3 (AID 2283596)
How it was run: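 Cells were seeded at 4000/well, rested 5 h at 37C, then dosed with DMSO compound solutions (217-fold dilution) for 16 h. CCF4-AM substrate was loaded for 2 h at room temperature, and the 460/530 nm emission ratio was fitted for gain of signal versus DMSO.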

[8] = ACEA_ER_AUC_viability: ACEA Biosciences xCELLigence Real-Time Cell Analysis on Estrogen Receptor Agonism for Viability (AID 2283782);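 also: hit means loss of impedance signal meaning reduced cell growth or viability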
How it was run: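 Continuous-exposure impedance cell analysis uses T-47D cells in charcoal-stripped serum, eight 1:4 dilutions topping at 100 uM final, biological duplicate. Area under the growth curve at 80 h is fitted against DMSO baseline.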

[9] = CCTE_Harrill_HTTr_CellCount_MCF7: CCTE's Cell Proliferation Assessment for the High-Throughput Transcriptomics (HTTr) Platform, Harrill Lab (AID 2284012);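 also: count of Hoechst-stained nuclei per well by high-content imaging in MCF-7 cells; cells exposed to compound for six hours; intended direction is loss of nuclei count meaning fewer cells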
How it was run: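 Readout: Hoechst nuclear count by high-content imaging. MCF-7, 8-point dilution series, 6 h exposure. Bidirectional fit vs DMSO baseline.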

Measured: AC50

CN(C)CCc1c[nH]c2cccc(OP(=O)(O)O)c12
inactive: [1] | [2] | [3] | [4]

Cc1coc2c1CCC(C)C2 (stereo not drawn)
inactive: [1] | [2] | [5] | [3] | [4]

O=[N+]([O-])c1cccc(O)c1
inactive: [1] | [2] | [5] | [3] | [4]

CCCN1CCC[C@@H]2Cc3nc(N)ncc3C[C@H]21
inactive: [1] | [2] | [5] | [3]

CCN1C[C@]2(COC)[C@H](O)C[C@H](OC)[C@@]34[C@@H]5C[C@@]6(O)[C@H](OC(=O)c7ccccc7)[C@@H]5[C@@](OC(C)=O)([C@@H]([C@H](OC)[C@H]23)[C@@H]14)[C@@H](O)[C@@H]6OC
not listed: [7] | [8] | [9]
inactive: all other assays above

CC(Cl)(Cl)[N+](=O)[O-]
inactive: [1] | [2] | [5] | [3] | [6]

Clc1ccc2c(c1)C(c1ccccc1)=NCc1nncn1-2
inactive: [1] | [2] | [7] | [4] | [6]

c1ccc(C2CC2)c(OCC2=NCCN2)c1
not listed: [7] | [8] | [9]
inactive: all other assays above

CCC(=O)OC1(c2ccccc2)CCN(C)CC1
inactive: [1] | [2] | [3] | [4]

COc1ccc(C=O)cc1O
inactive: [1] | [2] | [7] | [3] | [6]

CC(C)(CCl)C(=O)Cl
inactive: [1] | [2] | [5] | [3] | [4]

CC[C@@H](CO)NC(=O)[C@@H]1C=C2c3cccc4[nH]cc(c34)C[C@H]2N(C)C1
inactive: [1] | [2] | [7] | [4] | [6]

COC(=O)[C@@H]1[C@H]2CC[C@@H](C[C@H]1OC(=O)c1ccccc1)N2C
inactive: [1] | [2] | [3]

CON(C)C(=O)Nc1ccc(Br)cc1
inactive: [1] | [2] | [5]

O=C(O)c1ccccc1C(=O)Nc1cccc2ccccc12
active: [6] 70.1 µM | [8] 85.4 µM
not listed: [7]
inactive: all other assays above

CCN(CC)Cc1nccn1-c1ccc([N+](=O)[O-])cc1C(=O)c1ccccc1Cl
inactive: [1] | [2] | [5] | [3] | [4]

O=C1c2ccccc2C(=O)c2ccccc21
inactive: [1] | [2] | [5] | [4] | [6]

NC1=NC(=O)C(c2ccccc2)O1 (stereo not drawn)
inactive: [1] | [2] | [7] | [4] | [6]
